According to PubChem BioAssay:
Active and inactive are the calls of the source.

Assays:
[1] = system: Plasmodium falciparum Sir2 (PF13_0152, Sir2A); assay: Plasmodium falciparum Sir2A binding compounds – biochemical, small-molecule microarray, 635 nm fluorescence, primary screen (AID 1098); conditions: fluorescence 635 nm, higher = more signal;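 note: score merges spot fluorescence intensity with its signal-to-noise ratio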
[2] = probe aDKK1 binding to arrayed compounds – biochemical, biotinylated probe, 635/667 nm fluorescence, primary screen (AID 1099); conditions: small-molecule microarray, higher = more signal;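 note: score merges 667nm spot fluorescence with signal to noise across triplicate slides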
[3] = probe aCHRDL2 binding to arrayed compounds – biochemical, biotinylated probe, 635/667 nm fluorescence, primary screen (AID 1100); conditions: small-molecule microarray, higher = more signal
[4] = change in splice reporter luminescence, either direction, cell-based, HEK293, spliceosome inhibition project, primary screen (AID 1101); conditions: HEK293 splicing luciferase reporter, 24 h, higher = more signal, called active from +8 up or from −8 down;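 note: HEK293 cells carrying a splicing-competent luciferase reporter gene; test concentration not given here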
[5] = molecular target: Fibroblast growth factor 10 (Homo sapiens) (UniProt O15520); assay: compounds binding fibroblast growth factor 10 – biochemical, small-molecule microarray, 635 nm fluorescence, primary screen (AID 1102); conditions: FGF10 binding, fluorescence 635 nm, higher = more signal
[6] = system: glycogen synthase kinase-3 (GSK3A per assay name; protocol says GSK3B); assay: compounds binding glycogen synthase kinase-3 – biochemical, small-molecule microarray, 635 nm fluorescence, GSK3A, primary screen (AID 1103); conditions: fluorescence 635 nm, higher = more signal; note: the record names both GSK3A and GSK3B
[7] = molecular target: Epidermal growth factor receptor (Homo sapiens) (UniProt P00533); assay: compounds binding epidermal growth factor receptor – biochemical, small-molecule microarray, 635 nm fluorescence, primary screen (AID 1104); conditions: EGFR binding, higher = more signal;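 note: score merges 667 nm emission intensity with spot signal to noise over triplicate slides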
[8] = molecular target: Follistatin-related protein 3 (Homo sapiens) (UniProt O95633); assay: compounds binding follistatin-related protein 3 – biochemical, small-molecule microarray, 635 nm fluorescence, primary screen (AID 1105); conditions: FSTL3 binding, higher = more signal;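 note: score merges emission near 667 nm and signal to noise per printed spot across three slides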
[9] = molecular target: Dickkopf-related protein 1 (Homo sapiens) (UniProt O94907); assay: small molecules binding DKK1 protein – biochemical, small-molecule microarray, 635 nm fluorescence scan, primary screen (AID 1106); conditions: higher = more signal;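 note: score merges emission near 667 nm with signal to noise over three replicate slides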
[10] = system: Inhibin beta A chain (activin A); assay: small molecules binding activin A – biochemical, small-molecule microarray, 635 nm fluorescence scan, primary screen (AID 1107); conditions: INHBA, higher = more signal;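 note: mouse activin A protein probed at 4.33 µg/mL on printed slides; score merges bound-protein fluorescence near 667 nm with spot signal-to-noise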
[11] = system: Human papillomavirus type 1a protein E7 (residues 44-93); assay: small molecules binding HPV E7 44-93 – biochemical, small-molecule microarray, residues 44-93, 635 nm fluorescence, primary screen (AID 1108); conditions: fluorescence 635 nm, higher = more signal;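 note: E7 fragment applied at 1 µg/mL in TBST for 1 h at 4 C; score combines spot fluorescence with its signal to noise ratio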
[12] = hepatitis C replication reporter changes, two-sided – Huh7 cells, luciferase reporter, HCV replication inhibitor project, primary screen (AID 1109); conditions: Huh7 HCV replicon luciferase reporter, 48 h; higher = more signal;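 note: huh7 hepatoma cells harbouring a luciferase neomycin HCV replicon reporter; luciferase luminescence as measure of HCV replicon replication; test concentration not given here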
[13] = molecular target: Left-right determination factor 2 (Homo sapiens) (UniProt O00292); assay: small molecules binding LEFTY2 protein – biochemical, small-molecule microarray, 635 nm fluorescence scan, primary screen (AID 1110); conditions: higher = more signal
[14] = molecular target: Calmodulin-1 (Homo sapiens) (UniProt P0DP23); assay: small molecules binding calmodulin-1 with EGTA – biochemical, small-molecule microarray, Cy5-labelled CALM1, profiling panel (AID 1111); conditions: Cy5-CALM1 binding fluorescence, higher = more signal;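 note: labelled calmodulin applied in Tris saline Tween buffer holding calcium plus EGTA and DTT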
[15] = molecular target: Calmodulin-1 (Homo sapiens) (UniProt P0DP23); assay: small molecules binding Ca-loaded calmodulin-1 – biochemical, small-molecule microarray, Cy5-labelled CALM1, plus calcium, artefact control for SMM control-protein annotation, profiling panel (AID 1112); conditions: Cy5-CALM1 binding fluorescence, higher = more signal;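 note: score merges spot fluorescence with signal to noise from triplicate slides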
[16] = probe aWnt5a binding to arrayed compounds – biochemical, biotinylated probe, 635/667 nm fluorescence, primary screen (AID 1113); conditions: small-molecule microarray, higher = more signal;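 note: score merges 667 nm fluorescence intensity with signal-to-noise per printed feature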
[17] = probe aShh binding to arrayed compounds – biochemical, biotinylated probe, 635/667 nm fluorescence, primary screen (AID 1114); conditions: small-molecule microarray, higher = more signal;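 note: probe is biotin-labelled aShh protein from a stem cell growth factor screen; measures binding of labelled protein to compounds printed on the slide; score merges feature fluorescence at 667 nm with signal-to-noise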
[18] = probe aNog binding to arrayed compounds – biochemical, biotinylated probe, 635/667 nm fluorescence, primary screen (AID 1115); conditions: small-molecule microarray, higher = more signal;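 note: probe is biotinylated aNog protein used at 0.15 µg/mL for 1 h at 4 C; z-score combines 667 nm fluorescence of each spot with its signal to noise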
[19] = molecular target: Torsin-1A-interacting protein 1 (Homo sapiens) (UniProt Q5JTV8); assay: compound microarray binding of lysate hLAP1 – cell lysate, small-molecule microarray, COS7 lysate, 635/667 nm fluorescence, primary screen (AID 1116); conditions: 635 nm fluorescence, higher = more signal
[20] = molecular target: Alpha-bungarotoxin (Bungarus multicinctus) (UniProt P60615); assay: compounds binding labelled alpha-BTX control protein – biochemical, small-molecule microarray, Alexa647 label, 635/667 nm fluorescence, artefact control for SMM control protein annotation, profiling panel (AID 1117); conditions: alpha-BTX-A647 binding fluorescence, higher = more signal
Alpha-bungarotoxin (Bungarus multicinctus), sequence (P60615 whole entry, looked up): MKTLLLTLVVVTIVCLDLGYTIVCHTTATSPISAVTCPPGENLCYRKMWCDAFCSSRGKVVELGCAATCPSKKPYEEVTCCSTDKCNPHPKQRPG

Epidermal growth factor receptor (Homo sapiens), sequence (P00533 whole entry, looked up): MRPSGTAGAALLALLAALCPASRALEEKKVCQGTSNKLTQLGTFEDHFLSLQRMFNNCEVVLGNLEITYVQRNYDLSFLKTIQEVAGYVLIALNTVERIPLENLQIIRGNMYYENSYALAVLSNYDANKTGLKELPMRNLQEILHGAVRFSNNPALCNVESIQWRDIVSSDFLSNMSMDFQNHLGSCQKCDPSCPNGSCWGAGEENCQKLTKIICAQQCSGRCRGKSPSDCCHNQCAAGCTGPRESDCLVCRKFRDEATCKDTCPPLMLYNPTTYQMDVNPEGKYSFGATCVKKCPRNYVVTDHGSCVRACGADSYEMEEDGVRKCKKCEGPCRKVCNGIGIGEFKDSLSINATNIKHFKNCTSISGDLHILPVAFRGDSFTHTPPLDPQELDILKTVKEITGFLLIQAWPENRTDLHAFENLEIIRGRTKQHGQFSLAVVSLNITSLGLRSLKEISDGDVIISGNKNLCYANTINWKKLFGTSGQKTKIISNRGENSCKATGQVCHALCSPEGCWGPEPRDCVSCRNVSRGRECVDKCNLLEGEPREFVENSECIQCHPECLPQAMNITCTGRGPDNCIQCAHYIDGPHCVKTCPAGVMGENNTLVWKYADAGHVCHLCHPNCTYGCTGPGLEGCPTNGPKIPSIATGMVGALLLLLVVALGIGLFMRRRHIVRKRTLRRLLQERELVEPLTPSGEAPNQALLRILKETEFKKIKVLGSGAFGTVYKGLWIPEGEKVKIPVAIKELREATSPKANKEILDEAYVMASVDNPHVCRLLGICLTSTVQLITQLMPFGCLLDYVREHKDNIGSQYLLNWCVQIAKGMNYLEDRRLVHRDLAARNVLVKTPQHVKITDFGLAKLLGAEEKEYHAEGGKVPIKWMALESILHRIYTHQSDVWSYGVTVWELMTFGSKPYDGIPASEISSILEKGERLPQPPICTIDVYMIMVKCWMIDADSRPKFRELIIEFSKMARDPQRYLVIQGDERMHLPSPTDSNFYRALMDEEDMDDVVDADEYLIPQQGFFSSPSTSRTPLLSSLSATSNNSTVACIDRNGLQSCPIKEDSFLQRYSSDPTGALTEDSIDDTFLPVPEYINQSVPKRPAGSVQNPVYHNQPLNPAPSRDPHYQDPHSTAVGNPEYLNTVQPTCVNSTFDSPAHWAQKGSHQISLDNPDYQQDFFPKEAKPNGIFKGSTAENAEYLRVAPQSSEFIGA
Dickkopf-related protein 1 (Homo sapiens), sequence (O94907 whole entry, looked up): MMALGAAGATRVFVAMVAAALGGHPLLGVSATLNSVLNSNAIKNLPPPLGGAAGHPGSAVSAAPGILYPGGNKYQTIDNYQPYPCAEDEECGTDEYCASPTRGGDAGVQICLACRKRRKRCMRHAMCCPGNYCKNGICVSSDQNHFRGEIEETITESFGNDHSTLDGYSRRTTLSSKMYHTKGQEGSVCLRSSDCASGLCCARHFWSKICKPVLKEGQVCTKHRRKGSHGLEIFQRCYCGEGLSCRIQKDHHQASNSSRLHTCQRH
Follistatin-related protein 3 (Homo sapiens), sequence (O95633 whole entry, looked up): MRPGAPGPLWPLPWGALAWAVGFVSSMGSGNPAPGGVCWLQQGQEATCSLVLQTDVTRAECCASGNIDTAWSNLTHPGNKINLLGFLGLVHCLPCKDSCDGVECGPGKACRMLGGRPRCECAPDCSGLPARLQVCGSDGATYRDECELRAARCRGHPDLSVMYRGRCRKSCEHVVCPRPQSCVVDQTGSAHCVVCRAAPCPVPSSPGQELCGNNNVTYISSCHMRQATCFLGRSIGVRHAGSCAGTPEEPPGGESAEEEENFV
Left-right determination factor 2 (Homo sapiens), sequence (O00292 whole entry, looked up): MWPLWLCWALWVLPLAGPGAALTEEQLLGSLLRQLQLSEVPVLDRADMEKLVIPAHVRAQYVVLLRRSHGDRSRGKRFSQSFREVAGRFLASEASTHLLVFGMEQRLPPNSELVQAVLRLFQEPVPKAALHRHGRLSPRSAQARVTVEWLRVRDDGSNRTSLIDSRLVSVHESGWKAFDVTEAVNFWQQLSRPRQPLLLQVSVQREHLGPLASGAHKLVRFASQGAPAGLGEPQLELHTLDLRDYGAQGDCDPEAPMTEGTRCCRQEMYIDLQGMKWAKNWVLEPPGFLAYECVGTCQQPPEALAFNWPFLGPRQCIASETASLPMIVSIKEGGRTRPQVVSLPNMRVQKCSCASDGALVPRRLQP
Fibroblast growth factor 10 (Homo sapiens), sequence (O15520 whole entry, looked up): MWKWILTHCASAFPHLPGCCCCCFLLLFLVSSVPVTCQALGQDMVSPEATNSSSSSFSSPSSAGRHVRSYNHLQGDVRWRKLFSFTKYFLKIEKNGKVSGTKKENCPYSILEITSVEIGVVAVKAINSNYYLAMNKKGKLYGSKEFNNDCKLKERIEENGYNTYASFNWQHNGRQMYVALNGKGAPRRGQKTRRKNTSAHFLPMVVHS
Torsin-1A-interacting protein 1 (Homo sapiens), sequence (Q5JTV8 whole entry, looked up): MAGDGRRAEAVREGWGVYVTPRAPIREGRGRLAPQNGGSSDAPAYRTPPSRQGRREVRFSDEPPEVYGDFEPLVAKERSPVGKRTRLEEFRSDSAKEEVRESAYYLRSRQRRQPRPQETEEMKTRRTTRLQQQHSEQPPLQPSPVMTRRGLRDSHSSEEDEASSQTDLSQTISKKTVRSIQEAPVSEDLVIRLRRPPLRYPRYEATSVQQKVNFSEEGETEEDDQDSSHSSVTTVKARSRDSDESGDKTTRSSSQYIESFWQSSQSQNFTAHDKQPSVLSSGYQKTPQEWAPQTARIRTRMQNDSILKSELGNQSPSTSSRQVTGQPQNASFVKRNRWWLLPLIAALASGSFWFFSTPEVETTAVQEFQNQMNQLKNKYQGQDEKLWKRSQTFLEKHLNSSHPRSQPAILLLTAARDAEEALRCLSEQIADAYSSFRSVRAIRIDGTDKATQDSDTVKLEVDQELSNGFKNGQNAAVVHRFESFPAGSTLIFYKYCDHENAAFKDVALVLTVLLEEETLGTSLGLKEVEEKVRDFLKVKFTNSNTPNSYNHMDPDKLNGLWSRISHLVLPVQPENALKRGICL

SMILES | composite z-score [1] | composite z-score [2] | composite z-score [3] | z-score [4] | composite z-score [5] | composite z-score [6] | composite z-score [7] | composite z-score [8] | composite z-score [9] | composite z-score [10] | composite z-score [11] | z-score [12] | composite z-score [13] | composite z-score [14] | composite z-score [15] | composite z-score [16] | composite z-score [17] | composite z-score [18] | composite z-score [19] | composite z-score [20]
CCCCC#C[C@@H]1C=C[C@H](Oc2ccc(C(=O)OC)cc2)[C@@H](COC(=O)OCC)O1 | 0.716 | 0.015 | -0.334 | 0.545 (inactive) | 0.785 | 0.277 | 0.385 | 1.05 | 0.414 | 0.273 | 0.42 | -3.22 | 0.494 | -0.184 | -0.581 | -0.0735 | -0.2 | 0.129 | 1.19 | 0.807
C=CC1=C[C@H](O)[C@@H]2O[C@@H]2C12OCCCO2 | 0.139 | -0.296 | -0.136 | 0.404 (inactive) | 0.351 | 1.03 | -0.547 | -0.0047 | -0.137 | 0.551 | 0.304 | -0.876 | 0.152 | -0.396 | -1.05 | -0.105 | -0.381 | -0.165 | 0.169 | 0.43
CC=CC1=C(CO)C(=O)[C@@H]2O[C@@H]2C1=O | 0.148 | -0.703 | -1.79 | -0.546 (inactive) | 0.799 | 0.571 | 1.01 | 1.17 | 1.57 | 1.49 | -1.52 | -2.28 | 1.27 | -1.58 | -1.61 | -0.145 | -0.304 | 0.0947 | -0.822 | 0.177
CC(CCC(=O)OC[C@H]1O[C@H](C#Cc2ccccc2)C=C[C@@H]1Oc1ccc(C)cc1)=NO[C@H](C)c1cn([C@H](CO)Cc2ccccc2)nn1 | 0.708 | -0.164 | -0.532 | 0.448 (inactive) | 0.17 | 0.197 | 0.217 | 1.12 | 0.655 | 0.282 | 0.53 | -1.57 | 0.423 | 0.0827 | -0.0351 | -0.0924 | -0.138 | 0.0169 | -0.166 | -0.0686
C=COC[C@@H]1CN2[C@@H](CC[C@@H](C)[C@@H]2c2ccc(Br)cc2)C(=O)O1 | 0.0845 | -0.319 | -0.0905 | -0.589 (inactive) | -0.472 | -0.413 | -0.46 | -0.46 | -0.0521 | 1.47 | -0.0205 | -0.0522 | -0.0429 | -0.941 | -1.26 | -0.124 | 0.0284 | -0.0079 | -0.111 | 0.259
COc1ccc(C#C[C@@H]2C=C[C@H](OC(C)=O)[C@@H](COC(C)=O)O2)cc1 | 0.647 | -0.174 | -0.289 | -0.613 (inactive) | 0.465 | 0.185 | 0.586 | 0.842 | 0.476 | 1.18 | 0.318 | -2.21 | 0.591 | -0.268 | -0.534 | -0.2 | -0.0471 | -0.208 | 0.257 | 0.193
CCOC(=O)[C@H](Cc1ccccc1)NC(=O)CCC1CC(OC(=O)NCCc2ccc(F)cc2)CC2(CCCC(COC(=O)NCCCN3CCCC3=O)O2)O1 (stereo not given in full) | 0.844 | -0.257 | -0.802 | -1.79 (inactive) | 0.767 | 0.843 | 0.478 | 0.69 | 0.493 | -0.103 | 1.35 | -0.427 | 0.612 | 0.566 | -0.043 | -0.0222 | 0.149 | 0.0083 | 0.0166 | 0.261
C[C@@H](c1ccccc1)N1C(=O)[C@H]2[C@H]3[C@H](O)[C@H](O)CC(=NO[C@@H]4O[C@H](CO)[C@@H](O)[C@H](O)[C@H]4O)[C@H]3CC[C@H]2C1=O | 0.249 | -0.155 | -0.546 | 0.0641 (inactive) | 0.559 | 0.783 | 0.425 | 1.03 | 0.44 | 0.0882 | 0.668 | -0.087 | 0.414 | -0.222 | -0.461 | -0.196 | 0.147 | -0.206 | 0.163 | 0.556
CC(C)=CCCC(C)=CCON=C1C[C@@H](O)[C@@H](O)[C@@H]2[C@@H]3C(=O)N(C4CCCCC4)C(=O)[C@@H]3CC[C@@H]12 | 0.511 | -0.355 | -0.858 | 0.956 (inactive) | 0.368 | -0.345 | 0.859 | 0.502 | 0.996 | 1.04 | 0.0997 | -0.471 | 0.464 | -0.403 | -1.15 | -0.128 | -0.209 | -0.261 | 0.259 | -0.0585
CCOC(=O)[C@H](CC(C)C)NC(=O)CCC1CC(OC(=O)NCCc2ccc(F)cc2)CC2(CCCC(COC(=O)NCCOc3ccccc3)O2)O1 (stereo not given in full) | 1.4 | -0.0843 | -0.545 | 0.119 (inactive) | 0.989 | 0.508 | 0.672 | 1.1 | 1.52 | -0.0219 | 1.36 | -0.972 | 1.16 | 1.02 | -0.129 | -0.15 | -0.13 | -0.0965 | 0.531 | 0.947
CC(=O)OC[C@H]1OC(ON=CC[C@@H]2C=C[C@H](OC(C)=O)[C@@H](COC(C)=O)O2)[C@H](OC(C)=O)[C@@H](OC(C)=O)[C@@H]1OC(C)=O (stereo not given in full) | 0.119 | -0.0393 | 0.265 | 0.632 (inactive) | 0.384 | 0.0032 | 0.261 | -0.368 | -0.416 | -2.75 | 0.781 | -0.3 | 0.624 | -0.0804 | -0.819 | -0.0957 | -0.154 | -0.144 | -0.0191 | -0.461
COC(=O)[C@H](C)NC(=O)CCC1CC(OC(=O)NCc2ccc3c(c2)OCO3)CC2(CCCC(COC(=O)NCC3CCCCC3)O2)O1 (stereo not given in full) | 0.74 | -0.21 | -0.647 | 0.507 (inactive) | 1.29 | 0.98 | 0.621 | 1.07 | 0.822 | -0.144 | 1.37 | -1.48 | 0.764 | 0.369 | -0.0553 | 0.0775 | -0.138 | 0.656 | 0.173 | 0.54
